TRPM1 prom inh = inhibitors of MITF-dependent TRPM1 promoter reporter, primary screen, cell-based, SK-MEL-5, single point, luciferase. AID 488899, 2010. 0.83% of 330,000 active. SK-MEL-5 TRPM1 promoter luciferase, 24 h. inhibition, % at 12.5 µM;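 active = mean inhibition across replicates of 60% or more, whatever share of single replicates reaches that level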
Wnt act = Wnt/beta-catenin pathway activators, primary screen, cell-based, plate reader, single point; 1.2% of 300,000 active; Wnt/beta-catenin reporter cell assay, activator; AID 743398, 2014; activation, % at 9.35 µM; in the data active = activation above about 30%, passing the limit was not always enough
esBAF inh = Bmi1 luciferase reporter increase in mESCs, primary screen, esBAF inhibitor project, mouse ES cells, Bmi1 luciferase knock-in, single point. 24 h; 100% = twice the neutral-well signal. reporter increase, % at 12.5 µM. 2% of 350,000 active. AID 602393, 2012; in the data active = activation above about 40%;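 also: a rise in the Bmi1 reporter signal indicates esBAF inhibition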
LMP1 NFkB inh = EBV LMP1-driven NF-kappaB luciferase reporter inhibitors, primary screen, cell-based, luminescence, single point; 0.69% of 350,000 active; inhibition, % at 12.5 µM; LMP1-induced NF-kappaB luciferase reporter cells; in the data active = inhibition above about 41%
MITF TRPM1 HTS = activators of MITF-driven TRPM1 promoter reporter, primary screen, cell-based, SK-MEL-5, luciferase, single point | SK-MEL-5 TRPM1-promoter luciferase, 24 h; % of positive control, neutral wells = 0 | AID 588334, 2011 | 0.75% of 300,000 active | activation, % at 12.5 µM;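 active = mean activation of at least 80% with every replicate also reaching 80%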
C2C12 statin = suppressors of statin myotoxicity in C2C12 myotubes, primary screen, cell-based, single point, plate reader; rescue of ATP level, % at 7.49 µM; 0.78% of 330,000 active; C2C12 myotubes + simvastatin, ATP luminescence, 48 h; scaled: DMSO 0, geranylgeraniol control 100;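 active = mean ATP rescue above about 67%, or every replicate alone reaching that limit, limit read from the data, passing the limit was not always enough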;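 also: myotubes were challenged with 10 µM simvastatin during compound exposure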
Large screens that a line does not name were inactive. The list is not random: actives were taken first. Their share in the collection is about 4%.

Cc1ccc(C(=O)Nc2ccc(SC(F)F)cc2)s1	MITF TRPM1 HTS 83 (no result: esBAF inh, C2C12 statin)
Cc1nn(CC(=O)N2CCN(c3ccccc3)CC2)c(=O)c2ccccc12	MITF TRPM1 HTS inconclusive
CCc1sc(C(=O)Nc2nc(-c3ccccn3)cs2)cc1C	LMP1 NFkB inh inconclusive (no result: Wnt act, esBAF inh)
O=C(Nc1ccccc1O)c1ccc(NC(=O)C2CC2)cc1	Wnt act 68
O=C(NC1CCCC1)C1CCN(C(=O)NCc2ccccc2)CC1	none (no result: esBAF inh, C2C12 statin)
O=C1NN=C(c2ccccc2)C1Cc1ccccc1 (stereo not drawn)	none (no result: esBAF inh, C2C12 statin)
CCNC(=O)NC(=O)COc1ccccc1C#N	esBAF inh 91.1, MITF TRPM1 HTS 92.6 (no result: Wnt act)
COCCNc1nc2sc3c(c2c(=O)n1Cc1ccco1)CCCCC3	esBAF inh 75
CC(=O)c1cccc(-c2csc3ncnc(Sc4nnnn4C)c23)c1	none (no result: TRPM1 prom inh, LMP1 NFkB inh, MITF TRPM1 HTS)
CCN(CC)S(=O)(=O)c1cccc(C(=O)NC(C(=O)NC2=NCCS2)C(C)C)c1 (stereo not drawn)	C2C12 statin 80.9 (no result: Wnt act)
N#C[C@H]1[C@@H](c2ccc(C#CCC3CCCC3)cc2)[C@H](CO)N1C(=O)CN1CCOCC1	none (no result: TRPM1 prom inh, Wnt act, LMP1 NFkB inh, MITF TRPM1 HTS)
C[C@@H]1CCCCO[C@H](CN(C)C(=O)C2CCCCC2)[C@H](C)CN([C@H](C)CO)C(=O)c2cc(NS(=O)(=O)c3ccccc3)ccc2O1	C2C12 statin 89 (no result: TRPM1 prom inh, Wnt act, LMP1 NFkB inh, MITF TRPM1 HTS)
CCCCC[n+]1ccn(C2=C([O-])c3ccccc3C(=O)/C2=N\S(=O)(=O)c2ccc(Br)cc2)c1	TRPM1 prom inh 85 (no result: esBAF inh, MITF TRPM1 HTS, C2C12 statin)
CCCCC(=O)Nc1sc2c(c1C#N)CC(C)(C)OC2	MITF TRPM1 HTS 91
CN(C)CC(=O)N1CCCCN2[C@@H](CO)[C@@H](c3ccc(-c4cccc(C(=O)N(C)C)c4)cc3)[C@@H]2C1	none (no result: TRPM1 prom inh, Wnt act, LMP1 NFkB inh, MITF TRPM1 HTS)
NNC(=O)COc1ccc(-c2nccc(-c3ccc(F)cc3)n2)cc1	none
CCCCN(CC)C(=O)c1oc2ccc(S(=O)(=O)N3CCCC3)cc2c1C	none
O=C(NC1CC1)c1sc2cc(Cl)ccc2c1Cl	esBAF inh 44.4, MITF TRPM1 HTS 110.6
COc1ccc(S(=O)(=O)Nc2ccc3c(c2)C(=O)N([C@@H](C)CO)C[C@@H](C)[C@@H](CN(C)S(=O)(=O)c2c(C)noc2C)O3)cc1	none (no result: TRPM1 prom inh, Wnt act, LMP1 NFkB inh, MITF TRPM1 HTS)
Cn1nnnc1Sc1ncnc2scc(-c3ccc([N+](=O)[O-])cc3)c12	TRPM1 prom inh 98, LMP1 NFkB inh 74
CCCNC(=O)c1ccc2nc(-c3ccccc3)c(-c3ccccc3)nc2c1	none (no result: C2C12 statin)
COCc1cc(=O)[nH]c2cc(NC(=O)C3CC3)c(C)cc12	Wnt act 50 (no result: esBAF inh, C2C12 statin)
Cc1ccc(S(=O)(=O)Nc2ccc3c(c2)C(=O)N([C@H](C)CO)C[C@H](C)[C@@H](CN(C)C(=O)Nc2ccc(F)cc2)O3)cc1	none (no result: TRPM1 prom inh, Wnt act, LMP1 NFkB inh, MITF TRPM1 HTS)
C[C@H]1CCCCO[C@H](CN(C)C(=O)NC2CCCCC2)[C@@H](C)CN([C@@H](C)CO)C(=O)c2cc(NC(=O)CCC(F)(F)F)ccc2O1	none (no result: TRPM1 prom inh, Wnt act, LMP1 NFkB inh, MITF TRPM1 HTS)
O=C(Nc1nccs1)[C@@H]1CCCN1S(=O)(=O)c1ccc(Cl)cc1	none
O=C(O)COCC(=O)N1CCN(c2cc(C(F)(F)F)nc3ccccc23)CC1	none
C(=N\Nc1nc(-c2ccccc2)cs1)/c1ccncc1	none (no result: esBAF inh, C2C12 statin)
Cc1ccc(CNC(=O)CSc2nc3ccsc3c(=O)n2Cc2ccccn2)cc1	Wnt act 34
COC(=O)C1=C(C)N(Cc2ccccc2)C(=NCc2cccc(C(F)(F)F)c2)N[C@H]1c1cccc(F)c1	TRPM1 prom inh 93.6
Cc1cccc(Nc2nc(N)nc(-c3oc4ccccc4c3C)n2)c1	esBAF inh 57 (no result: MITF TRPM1 HTS)
COc1cccc(C2NC(=O)NC(C)=C2C(=O)Nc2cc(OC)ccc2OC)c1 (stereo not drawn)	none
O=c1oc2ccccc2c(O)c1/C=N/c1ccccn1	LMP1 NFkB inh 49.6 (no result: Wnt act)
Cc1ccc2c(c1)N(CC(=O)NCCc1c[nH]c3ccccc13)C(=O)CO2	C2C12 statin 80 (no result: Wnt act)
Cc1cccnc1Nc1nc(-c2ccccc2)cs1	none (no result: MITF TRPM1 HTS)
CO[C@@H]1CN(C)C(=O)c2ccc(NC(=O)C3CC3)cc2OC[C@H](C)N(Cc2ccc(F)cc2)C[C@@H]1C	none (no result: TRPM1 prom inh, Wnt act, LMP1 NFkB inh, MITF TRPM1 HTS)
COc1cc2c3nnc(-c4ccc(F)cc4)c-3cn(Cc3ccccc3)c2cc1OC	none (no result: TRPM1 prom inh, MITF TRPM1 HTS)
COCc1cn(CC[C@@H]2CC[C@@H](NC(=O)Nc3ccc(C(F)(F)F)cc3)[C@@H](CO)O2)nn1	none (no result: TRPM1 prom inh, Wnt act, LMP1 NFkB inh, MITF TRPM1 HTS)
COc1c(C(=O)NNC(=O)c2ccccc2Cl)csc1Br	Wnt act 41.0 (no result: esBAF inh, MITF TRPM1 HTS, C2C12 statin)
Cc1n[nH]c(=O)n1-c1ccc(OCc2ccccc2)cc1	esBAF inh 44
CN(C)S(=O)(=O)Oc1cccc(C(=O)Nc2ccccc2Cl)c1	esBAF inh 72.1 (no result: MITF TRPM1 HTS)
Oc1ccc(N=Cc2ccc(-c3cccs3)s2)cc1	LMP1 NFkB inh 82
CCN(CC)CCC/C(=N\O)C(O)(c1ccccc1)c1ccccc1	none (no result: esBAF inh, C2C12 statin)
COc1ccc(NC(=S)NC(=O)c2ccccc2Cl)cc1	esBAF inh 61.9, MITF TRPM1 HTS inconclusive (no result: Wnt act)
O=C(C[C@@H]1C=C[C@@H](NC(=O)Nc2ccccc2)[C@H](CO)O1)NCc1cccc(F)c1	none (no result: TRPM1 prom inh, Wnt act, LMP1 NFkB inh, MITF TRPM1 HTS)
Cc1ccc2cc(CCNC(=O)CCCc3ccccc3)c(=O)[nH]c2c1	none
Cc1cccc(Cn2c(N(C)CCO)nc3c2c(=O)[nH]c(=O)n3C)c1	none
FC(F)(F)c1ccccc1Cc1c(-c2cccc(Cl)c2)nc2ccc(Br)cn12	esBAF inh 42 (no result: TRPM1 prom inh, LMP1 NFkB inh, MITF TRPM1 HTS)
COc1cc(NC(=O)Cn2c(=O)n(CC3CCCO3)c(=O)c3ccccc32)cc(OC)c1 (stereo not drawn)	none
Nc1ccc2nc(CN3CCOCC3)[nH]c2c1	none (no result: Wnt act)
CCC1(C)Cc2c(sc3nc(SC)n(Cc4ccccc4)c(=O)c23)CO1 (stereo not drawn)	esBAF inh 59 (no result: Wnt act)
COc1ccccc1OCc1csc(NC(=O)c2ccco2)n1	esBAF inh 77 (no result: Wnt act)
Cc1oc(-c2cccc(Cl)c2)nc1CN1CCC(C(=O)NCCCN2CCCC2=O)CC1	none
CCOc1cccc2sc(N(CCN(C)C)C(=O)c3ccc4ccccc4c3)nc12	none (no result: Wnt act)
Cc1ccccc1Nc1nc(N)nc(CN(C)c2ccccc2)n1	esBAF inh 46.8 (no result: Wnt act)
O=C(NCC1CCCO1)c1cc(-c2ccc(F)cc2)no1 (stereo not drawn)	Wnt act 39
CNc1cncc(-c2ccc(O)cc2)n1	none (no result: TRPM1 prom inh, LMP1 NFkB inh, MITF TRPM1 HTS)
O=C(NC1CC1)c1ccc(CS(=O)c2ccc(Br)cc2)o1 (stereo not drawn)	none
C[C@@H]1CN([C@H](C)CO)C(=O)c2cc(NS(C)(=O)=O)ccc2O[C@@H](C)CCCCO[C@@H]1CN(C)C(=O)CCCN(C)C	none (no result: TRPM1 prom inh, Wnt act, LMP1 NFkB inh, MITF TRPM1 HTS)
CC(=O)c1ccc(NC(=O)Nc2ccncc2)cc1	none
CCN(CC)CCCNC(=O)c1ccc2c3n(nc2c1)-c1ccc(Cl)cc1CO3	MITF TRPM1 HTS 114
COc1cc(/C=C/C(=O)c2ccc(NS(=O)(=O)c3ccc(C)cc3)cc2)ccc1OC(F)F	none
Cc1ccccc1-c1cnc2c(c1)C(=O)N([C@@H](C)CO)C[C@@H](C)[C@H](CN(C)C(=O)CN(C)C)O2	none (no result: TRPM1 prom inh, Wnt act, LMP1 NFkB inh, MITF TRPM1 HTS)
COc1ccc(CNc2nc3ccccc3n2C)c(OC)c1	none (no result: esBAF inh, C2C12 statin)
COc1ccc(C(=O)OCC(=O)C(C)(C)C)cc1S(=O)(=O)N(C)CCc1cccnc1	none (no result: esBAF inh, C2C12 statin)
O=C(Nc1nccs1)c1ccc(Cl)s1	esBAF inh 52
CCN(Cc1ccccc1)c1ccccc1	none
O=c1c2c3c(sc2nc(NCCO)n1Cc1ccco1)CCCCC3	esBAF inh 80
COc1cc(CN2CCCC(N3CCN(c4ccccc4C)CC3)C2)cc(Cl)c1O (stereo not drawn)	LMP1 NFkB inh 78
CC(C)COc1ccc(C(=O)OCCN2CCCCC2)cc1	none
O=C(Nc1cccc(NC(=O)c2ccccc2Cl)c1)c1ccc([N+](=O)[O-])o1	TRPM1 prom inh 77

Screening data (PubChem)
